Data from PubChem BioAssay AID1985 (Southern Research Specialized Biocontainment Screening …, 2009).
Among all 2,300 compounds or so, about 1,000 (43%) were called active. So high a share suggests a set chosen from earlier hits. The list shows a part of the results. Entries with a potency or affinity are not part of this list. Values without a mark were called inactive. No rule for the calls is given here.

test: modified counter assay using GFP fluorescence, PhoP regulon inhibitor project, dose response (AID 1985); conditions: S. Typhi, 4 h; series mostly up to 150 µM; inhibition: at the top concentration

SMILES | inhibition
Cc1cccc(OCc2nnc(SCC(=O)N3CCCC3)n2C)c1 | 0.15%
C[N+]1(CC2COC3(CCCCC3)O2)CCCCC1 (configuration not stated) | -16.7%
CCN(CC)S(=O)(=O)c1ccc2c(c1)c(C(=O)O)cn2C | -22.8%
Cc1nnc(SCC(=O)N(C(C)C)C(C)C)[nH]c1=O | -1.13%
O=C1CCCN1c1ccc(CNS(=O)(=O)c2ccc(F)cc2)cc1 | 14.6%
CCCCOc1ccc(C2=NNC(=O)CC2)cc1 | 10.7%
O=C(O)c1cnn2c1NC(c1cccs1)CC2C(F)(F)F (configuration not stated) | 16.3%
Cc1cc2ncn(/N=C/c3ccc([N+](=O)[O-])o3)c2cc1C | 38.2%
O=C(Nc1ccccc1)c1cccnc1N1CCOCC1 | -0.62%
Cc1cccc(N2CCN(C(=O)C3CCN(c4nnc(-n5cccc5)s4)CC3)CC2C)c1 (configuration not stated) | -1.88%
c1ccc2c(c1)nc(N1CCOCC1)c1c3ccccc3[nH]c21 | -20.5%
COCCNC(=S)N=Nc1c(O)[nH]c2ccc([N+](=O)[O-])cc12 | -1.84%
CC(=O)N1CSCC1C(=O)N1CCN(c2ccc(N3CCOCC3)nn2)CC1 (configuration not stated) | -3.7%
Cc1nc2ccc(NC(=O)C(F)(F)F)cc2o1 | 27%
CCn1nnnc1NCc1cccc(Cl)c1 | -20.1%
O=C(/C=C/c1ccc(Cl)cc1)NCCCn1ccnc1 | -22.4%
O=C(NCCCn1ccnc1)c1cc2c(ccc3ccccc32)o1 | 18.6%
Cc1noc(C)c1S(=O)(=O)N1CCC(Cc2ccccc2)CC1 | -9.13%
CC(C)(C)c1ccc(NC(=O)COc2ccc(-n3ccnc3)cc2)cc1 | 27.7%
Cc1nn(-c2ccccc2)c(C)c1/C=N/n1c(-c2ccc(C(C)(C)C)cc2)n[nH]c1=S | -11.4%
CC1CCCC(NC(=O)COC(=O)CCSc2ccccc2)C1C (configuration not stated) | -7.97%
O=C(Nc1ccccc1)C1=C(O)CC(c2ccc(Cl)cc2)N2CCN=C12 (configuration not stated) | 12.4%
CNCCC=C1c2ccccc2CCc2ccccc21 | 31.5%
CN(C)CCCN1c2ccccc2CCc2ccc(Cl)cc21 | 20.5%

SMILES | inhibition
c1cc(N2CCCC2)ccc1C(c1nnnn1C1CCCCC1)N1CCOCC1 (configuration not stated) | -19.3%
O=C(N/N=C/c1ccco1)c1cccc(NC(=O)c2cccc(Cl)c2)c1 | 23.2%
O=C(Nc1ccc2c(c1)OCCO2)C(=S)NCc1ccccc1 | -7%
Cc1ccccc1Cn1c(=O)n(CCCC(=O)NCc2ccco2)c(=O)c2ccccc21 | -9.8%
Cc1cc(C)nc(SCC(=O)NCc2ccco2)n1 | -6.91%
CC(C)CN1CCN(Cc2cnc(N3CCOCC3)s2)CC1CCO (configuration not stated) | 14.1%
O=C(Nc1ccc(N2CCOCC2)c(Cl)c1)c1ccc(-n2cnnc2)cc1 | -0.71%
COc1ccc2nc(NC(=O)Nc3ccccc3)sc2c1 | 9.9%
CC(C)Oc1ccc(N2CC(C(=O)Nc3ccccc3F)CC2=O)cc1 (configuration not stated) | -15.5%
CCOc1ccc(N2CC(C(=O)OCC(=O)NCc3ccccc3)CC2=O)cc1 (configuration not stated) | 0.98%
COc1ccc2nc(Nc3ccccc3)sc2c1 | 32.8%
O=[N+]([O-])c1ccc2oc(C3CCCCC3)nc2c1 | 8.69%
Cc1ccc(C)c(NC(=O)CCC(=O)N/N=C/c2cc([N+](=O)[O-])ccc2O)c1 | 11.1%
CC(=O)Cc1nsc(NC(=O)c2csc3c2CCCC3)n1 | 7.4%
Oc1ccccc1-c1cc(C(F)(F)C(F)F)[nH]n1 | -11.8%
O=C(O)c1ccc(N2C(=O)CC(N3C(=O)/C(=C/c4ccc(Cl)cc4)SC3=S)C2=O)cc1 (configuration not stated) | -12.8%
CN1C(=O)/C(=C/c2cccc(Cl)c2)Sc2ccc(C(=O)N3CCCC3)cc21 | -8.84%
CC1CCN(c2c(NCc3ccc(C(=O)N4CCN(C5CCCCC5)CC4)cc3)c(=O)c2=O)CC1 | -0.75%
Cc1cccc(NC(=O)c2sc3nc(-c4ccccc4)cn3c2C)n1 | 23.2%
Cc1cc[n+](CC(=O)c2ccc(NC(=O)c3ccccc3)cc2)cc1 | 29.1%
COc1cccc(N2CCN(C(=S)NCc3ccco3)CC2)c1 | -20.3%
COc1ccc(OC)c(-c2cc(C(=O)Nc3ccc(F)cc3F)no2)c1 | -11.1%
N#Cc1nc(COc2ccc(Br)cc2)oc1NCCCn1ccnc1 | 7.42%
Cc1cccc(CSCCNC(=O)COc2ccc(Cl)cc2)c1 | -11.1%

SMILES | inhibition
COc1ccc2nc(N(CCN(C)C)C(=O)/C=C/c3cccs3)sc2c1 | 3.3%
CN(C)CCN(C(=O)C1=COCCO1)c1nc2ccc(Cl)cc2s1 | 32.5%
Cc1cc(C)c2sc(N(CCCN(C)C)C(=O)COc3ccc(Cl)cc3)nc2c1 | -22.5%
COc1ccccc1C1CN(c2ccc(F)cc2F)N=C1c1cccs1 (configuration not stated) | -19.3%
Cc1ccc(S(=O)(=O)N2CCOCC2)cc1NC(=O)CSc1nc(N)cc(=O)[nH]1 | 5.71%
C=CCN1C(=O)C(O)(CC(=O)c2c(C)n[nH]c2C)c2cc(Br)ccc21 (configuration not stated) | -21.6%
Cc1nc(N=Nc2ccc(O)cc2)n[nH]1 | 8.35%
Cc1cc(C)nc(/N=C(\N)Nc2ccc(SC(F)F)cc2)n1 | -32%
O=C(Cn1cc(/C=C\[N+](=O)[O-])c2ccccc21)Nc1ccccc1 | -5.61%
CC(C)(C)n1nc2c(c1NC(=O)Cc1cccs1)CSC2 | 16.7%
CC1(NC(=O)NCCCCCCNC(=O)NC2(C)CCS(=O)(=O)C2)CCS(=O)(=O)C1 (configuration not stated) | 18.6%
Nc1ncnc2nc(SCC(=O)Nc3cccc(C(F)(F)F)c3)[nH]c12 | -18%
O=C(Nc1ccc2[nH]c(=S)sc2c1)Nc1ccccc1F | 16.8%
c1cnc2nc(-c3ccc4c(c3)OCO4)cn2c1 | -15.2%
Clc1ccc(Cn2cccc2C2=NCCO2)cc1 | -20.6%
CN1CCN(c2nc(Nc3ccc(F)cc3)nc(Nc3ccc(F)cc3)n2)CC1 | 3%
COc1ccc(S(=O)(=O)N[C@H](C(=O)N2CC[C@@]3(O)CCCC[C@H]3C2)c2ccccc2)cc1 | 5.64%
CCN(CC)CCOC(=O)c1cc(Cl)c(N)cc1OC | -1.1%
O=C(/C=C/c1ccc(O)cc1)c1ccccc1 | 34.7%
CCc1c(C)n([O-])c2c([n+]1=O)CCCCC2 | -20.9%
COc1ccc(N(CC(=O)N2c3ccccc3CC2C)S(=O)(=O)c2c(C)noc2C)cc1 (configuration not stated) | -9.92%
N#Cc1c(/N=C/c2cccs2)sc2c1CCCCC2 | -1.01%
Cc1cc(C)cc(CSc2nnc(C)c(=O)[nH]2)c1 | 9.57%
COc1cccc(CNC(=O)C2CCN(S(=O)(=O)c3ccc(C)cc3)CC2)c1 | -29.9%

SMILES | inhibition
CC(=O)NC(c1ccc(Cl)cc1Cl)c1ccc2cccnc2c1O (configuration not stated) | -7.3%
Cc1ccc(Cn2c(=N)c(C(=O)NCCN3CCOCC3)cc3c(=O)n4ccccc4nc32)cc1 | 18.7%
COc1cc2[nH]c(=O)n(Cc3ccc(C(=O)N4CCC(N5CCCCC5)CC4)cc3)c(=O)c2cc1OC | 10%
O=C(c1cc2c(s1)-c1ccccc1OC2)N1CCc2ccccc2C1 | 19.1%
CNC[C@@H](CC1CCCCC1)NC[C@H](CC(C)C)NCCc1cccc(C(F)(F)F)c1 | -36.2%
CS(=O)(=O)N1CC(C(=O)NC2CC2)Oc2ccc(Cl)cc21 (configuration not stated) | -27.2%
CCCSc1nc2cc(OC)c(OC)cc2c(=N)n1CCCN1CCOCC1 | 19.8%
CC(C)(C)NC(=O)c1ccc2c3c(cccc13)CC2 | -17.1%
O=C(CSc1nnnn1C1CCCCC1)N1CCCC1 | 14.7%
COCCn1nnnc1C(c1cccc(OC)c1OC)N1CCN(C2CCCCC2)CC1 (configuration not stated) | -5.07%
CC(C)OC(=O)c1cccc(C(=O)Oc2ccc(Br)cc2)n1 | 0.97%
CCOc1ccc(Cl)cc1/C=N/O | 8.29%
O/N=C/C1=C(Cl)c2ccccc2CC1 | 22.5%
CCOC(=O)Cn1c(=O)oc2cc(S(=O)(=O)NCC3CCCO3)ccc21 (configuration not stated) | -29.3%
CCOC(=O)C(NC(C)=O)(OCc1ccc(F)cc1)C(F)(F)F (configuration not stated) | 2.56%
Cc1nn(Cc2ccccc2Cl)c2sc(C(=O)Nc3ccccc3N3CCOCC3)cc12 | 7.16%
O=C1SC(c2ccccc2)=C/C1=C\N1CCCCC1 | 19.4%
CC(C)C(NS(=O)(=O)c1cccc2nsnc12)C(=O)N1CCn2c1nc1ccccc12 (configuration not stated) | -3.12%
Nc1[nH]c(=O)ncc1F | 8.91%
O=C1c2cccnc2C(=O)N1c1ccccc1-c1ccccc1 | -2.32%
Cc1ccc2c(c1)c1c(n2CC(O)CN2CCC(C)CC2)CCCC1 (configuration not stated) | -34.2%
Cc1ccc(-n2c(=O)c3sccc3n(CC(=O)NC3CCCCC3)c2=O)cc1 | 9.8%
C[N+]1(C)C2CCC1CC(OC(=O)c1ccccc1)C2 (configuration not stated) | -20.4%
CCN(CC)C(=O)C1CCN(Cc2ccc(Br)cc2)CC1 | -2.26%

SMILES | inhibition
COCCNC(=O)c1cccc(OC2CCN(Cc3ccccc3C)CC2)c1 | -1.98%
N=c1c(C(=O)NCC2CCCO2)cc2c(=O)n3ccccc3nc2n1Cc1ccc(Cl)cc1 (configuration not stated) | 9.7%
CCOc1ccc(NC(=O)CN(C)S(=O)(=O)c2cccs2)cc1 | 15.2%
Cc1ncc(CC(=O)n2cc(C(=O)c3cc(F)ccc3O)cn2)s1 | 38.7%
CN(C)C(=O)CC12CC3CC(C1)CC(CC(=O)N(C)C)(C3)C2 | -17.9%
Nc1cc2c3c(cccc3c1)C(=O)N(CCN1CCCC1)C2=O | 35%
CC[C@H](C)[C@@H](CN[C@H](C)CNC)NCCC(c1ccccc1)c1ccccc1 | 26.2%
O=C(Cn1c(=O)oc2ccccc21)N1CCN(c2ccc(N3CCOCC3)nn2)CC1 | 0.93%
CCn1c(O)c(N=NC(=O)CNC(=O)/C=C/c2ccco2)c2ccccc21 | 1.49%
Cc1c(CCN)ccc2c1[nH]c1ccccc12 | 26.4%
Cc1c(C=O)c2ccccn2c1C(=O)c1ccccc1 | 21.6%
O=C(N/N=C/c1c(Cl)nc2ccccn2c1=O)c1cccnc1 | -34.3%
Oc1ccc(-c2nc3ncccn3c2Nc2ccc3c(c2)OCCO3)cc1 | 15.1%
CC(C)CC(c1nnnn1Cc1ccco1)N1CCN(c2cccc(Cl)c2)CC1 (configuration not stated) | 17.4%
COc1cccc(C2=NO[C@@H]3C(=O)N(Cc4ccccc4)C(=O)[C@H]23)c1OC | 6.49%
CCOC(=O)/C=C1/N(C)c2ccccc2C1(C)C | -30.2%
CC(Oc1ccc(/C=N/NC(=O)Cc2cccc3ccccc23)cc1)C(=O)O (configuration not stated) | 0.72%
COc1ccc(/C=N/NC2=NCCCCC2)c(OC)c1 | 20.2%
Cc1ccc(N/N=C/c2ccncc2)cc1 | -6.54%
Cc1cc(N/N=C/c2ccc(F)cc2)nc(NCc2ccccc2)n1 | 17.8%
COc1ccc(/C=N/Nc2cc(C)nc3ccccc23)cc1 | -40.8%
